Test results: PubChem BioAssay (EPA / NIEHS)
Results filed as inconclusive are left out. The source made the active and inactive calls. The calls were made as follows, unless noted: active = hit-call score of the fitted dose curve at least 0.9, where 1 is the maximum; inconclusive = response in the unintended direction; inactive = score below 0.9.

Experiments:
[1] = CCTE_Harrill_HTTr_Viability_DMEM_6hr: (Pilot) CCTE's 6-hour Cell Viability Assessment for the High-Throughput Transcriptomics (HTTr) Platform, in MCF-7 cells cultured in DMEM + 10% fetal bovine serum, Harrill Lab (AID 2283973; active = hit-call score of the fitted dose curve at least 0.9, where 1 is the maximum; inactive = score below 0.9)
Method in brief: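 Propidium iodide uptake imaged by high-content analysis after six hours of chemical treatment in an eight-concentration series. Cells: MCF-7 grown in DMEM with 10% fetal bovine serum; DMSO as baseline.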

[2] = CCTE_Harrill_HTTr_Viability_DMEM_12hr: (Pilot) CCTE's 12-hour Cell Viability Assessment for the High-Throughput Transcriptomics (HTTr) Platform, in MCF-7 cells cultured in DMEM + 10% fetal bovine serum, Harrill Lab (AID 2283974; active = hit-call score of the fitted dose curve at least 0.9, where 1 is the maximum; inactive = score below 0.9)
Method in brief: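 Propidium iodide dye exclusion imaged by high-content microscopy after 12 h chemical exposure (eight concentrations) of MCF-7 cells grown in DMEM plus 10% FBS; values fitted in both directions relative to DMSO.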

[3] = CCTE_Harrill_HTTr_Viability_DMEM_24hr: (Pilot) CCTE's 24-hour Cell Viability Assessment for the High-Throughput Transcriptomics (HTTr) Platform, in MCF-7 cells cultured in DMEM + 10% fetal bovine serum, Harrill Lab (AID 2283975; active = hit-call score of the fitted dose curve at least 0.9, where 1 is the maximum; inactive = score below 0.9)
Method in brief: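 Pilot study: propidium iodide dye exclusion, imaged by high content microscopy, after 24 h compound exposure (eight concentrations) in MCF-7 cultured in DMEM + 10% fetal bovine serum; DMSO served as negative control and baseline.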

[4] = CCTE_Harrill_HTTr_Viability_PRF_DMEM_6hr: (Pilot) CCTE's 6-hour Cell Viability Assessment for the High-Throughput Transcriptomics (HTTr) Platform, in MCF-7 cells cultured phenol red-free DMEM + 10% charcoal-stripped fetal bovine serum, Harrill Lab (AID 2283976; active = hit-call score of the fitted dose curve at least 0.9, where 1 is the maximum; inactive = score below 0.9)
Method in brief: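 Membrane integrity by high-content imaging of propidium iodide uptake, six hours after dosing with eight concentrations. Cells: MCF-7 grown in phenol red-free DMEM plus 10% charcoal-stripped serum; DMSO serves as baseline for bidirectional fits.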

[5] = CCTE_Harrill_HTTr_Viability_PRF_DMEM_12hr: (Pilot) CCTE's 12-hour Cell Viability Assessment for the High-Throughput Transcriptomics (HTTr) Platform, in MCF-7 cells cultured in phenol red-free DMEM + 10% charcoal-stripped fetal bovine serum, Harrill Lab (AID 2283977; active = hit-call score of the fitted dose curve at least 0.9, where 1 is the maximum; inactive = score below 0.9)
Method in brief: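 Membrane integrity was scored via propidium iodide dye exclusion imaging, fitted in both directions relative to DMSO. Compounds ran as eight-point dilutions for 12 hours on MCF-7 grown in phenol red-free DMEM plus 10% charcoal-stripped serum.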

[6] = CCTE_Harrill_HTTr_Viability_PRF_DMEM_24hr: (Pilot) CCTE's 24-hour Cell Viability Assessment for the High-Throughput Transcriptomics (HTTr) Platform, in MCF-7 cells cultured in phenol red-free DMEM + 10% charcoal-stripped fetal bovine serum, Harrill Lab (AID 2283980; active = hit-call score of the fitted dose curve at least 0.9, where 1 is the maximum; inactive = score below 0.9)
Method in brief: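 Propidium iodide exclusion imaged at 24 h after dosing scores viability; cells were MCF-7 grown in phenol red-free DMEM plus 10% charcoal-stripped serum, tested in eight concentrations, fitted in both directions against DMSO.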

[7] = CCTE_Harrill_HTTr_Apoptosis_DMEM_6hr: (Pilot) CCTE's 6-hour Apoptosis Assessment for the High-Throughput Transcriptomics (HTTr) Platform, in MCF-7 cells cultured in DMEM + 10% fetal bovine serum, Harrill Lab (AID 2283981; active = hit-call score of the fitted dose curve at least 0.9, where 1 is the maximum; inactive = score below 0.9)
Method in brief: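 MCF-7 cells grown in DMEM + 10% FBS were exposed for 6 hours to an eight-point dilution series. CellEvent Caspase 3/7 Green signal was imaged; activity fitted bidirectionally against DMSO.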

[8] = CCTE_Harrill_HTTr_Apoptosis_DMEM_12hr: (Pilot) CCTE's 12-hour Apoptosis Assessment for the High-Throughput Transcriptomics (HTTr) Platform, in MCF-7 cells cultured in DMEM + 10% fetal bovine serum, Harrill Lab (AID 2283982; active = hit-call score of the fitted dose curve at least 0.9, where 1 is the maximum; inactive = score below 0.9)
Method in brief: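 Caspase-3/7 activity was measured by high-content imaging (CellEvent Caspase 3/7 Green) after a 12-hour exposure of MCF-7 cells grown in DMEM with 10% FBS. Eight-point concentration series, fitted bidirectionally against vehicle.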

[9] = CCTE_Harrill_HTTr_Apoptosis_DMEM_24hr: (Pilot) CCTE's 24-hour Apoptosis Assessment for the High-Throughput Transcriptomics (HTTr) Platform, in MCF-7 cells cultured in DMEM + 10% fetal bovine serum, Harrill Lab (AID 2283983; active = hit-call score of the fitted dose curve at least 0.9, where 1 is the maximum; inactive = score below 0.9)
Method in brief: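 Caspase-3/7 activity read by high-content imaging (CellEvent Green reagent) 24 h after dosing. MCF-7 cells grown in DMEM with 10% FBS received an eight-point concentration series; fits were bidirectional versus DMSO.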

[10] = CCTE_Harrill_HTTr_Apoptosis_PRF_DMEM_6hr: (Pilot) CCTE's 6-hour Apoptosis Assessment for the High-Throughput Transcriptomics (HTTr) Platform, in MCF-7 cells cultured phenol red-free DMEM + 10% charcoal-stripped fetal bovine serum, Harrill Lab (AID 2283984; active = hit-call score of the fitted dose curve at least 0.9, where 1 is the maximum; inactive = score below 0.9)
Method in brief: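 Caspase-3/7 activity (CellEvent Green) read by high-content imaging 6 h after dosing, eight concentrations. Cells: MCF-7, phenol red-free DMEM with 10% charcoal-stripped serum. Curves fit both directions against DMSO.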

[11] = TOX21_TRB_BLA_Antagonist_Followup_viability: Viability Assessment in the Tox21 Thyroid Hormone Receptor beta Antagonism Beta-lactamase (BLA) Follow-Up Assay (AID 2283961)
Method in brief: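 HEK293T cells stably expressing GAL4-DBD/human TRβ-LBD with UAS-bla reporter, 3,000 cells/well in phenol red-free DMEM, 2% charcoal-stripped FBS. Compounds at 11 concentrations in triplicate, 18 h at 37C/5% CO2; viability by CellTiter-Glo luminescence after 30 min at room temperature.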

THRB (gene 7068) [12] = biological target: THRB (gene 7068) (UniProt P10828); experiment: TOX21_TRB_COA_Antagonist_Followup_ratio: Tox21 Thyroid Hormone Receptor beta Antagonism through Coactivator Recruitment Follow-Up Assay, Ratio (AID 2283967)
THRB (gene 7068), sequence (P10828 whole entry, looked up, the tested form may be a part): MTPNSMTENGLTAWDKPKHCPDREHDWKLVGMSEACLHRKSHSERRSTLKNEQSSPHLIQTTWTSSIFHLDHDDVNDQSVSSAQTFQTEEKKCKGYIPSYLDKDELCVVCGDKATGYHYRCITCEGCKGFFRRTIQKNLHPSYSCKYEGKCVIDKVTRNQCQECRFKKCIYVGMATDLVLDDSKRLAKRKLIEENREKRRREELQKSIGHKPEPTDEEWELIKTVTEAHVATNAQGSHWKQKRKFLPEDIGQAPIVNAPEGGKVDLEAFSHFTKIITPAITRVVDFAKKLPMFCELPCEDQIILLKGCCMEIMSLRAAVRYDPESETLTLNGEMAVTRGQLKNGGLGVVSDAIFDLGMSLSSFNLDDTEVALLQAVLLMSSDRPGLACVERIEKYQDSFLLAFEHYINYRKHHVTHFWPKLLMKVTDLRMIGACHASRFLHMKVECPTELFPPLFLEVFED
Method in brief: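 Coactivator recruitment to the GST-tagged TRb ligand-binding domain (5.0 nM) was read as the 520/495 nm TR-FRET ratio, using 200 nM fluorescein SRC-2 peptide and 2 nM terbium anti-GST. Scaled between DMSO and T3 wells; loss of signal fitted.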

[13] = biological target: Retinoic acid receptor RXR-alpha (Homo sapiens) (UniProt P19793); experiment: TOX21_TR_RXR_BLA_Antagonist_Followup_ratio: Tox21 Thyroid Hormone Receptor beta Retinoid X Receptor alpha (RXRa) Antagonism Beta-lactamase (BLA) Follow-Up Assay, Ratio (AID 2283972)
Retinoic acid receptor RXR-alpha (Homo sapiens), sequence (P19793 whole entry, looked up): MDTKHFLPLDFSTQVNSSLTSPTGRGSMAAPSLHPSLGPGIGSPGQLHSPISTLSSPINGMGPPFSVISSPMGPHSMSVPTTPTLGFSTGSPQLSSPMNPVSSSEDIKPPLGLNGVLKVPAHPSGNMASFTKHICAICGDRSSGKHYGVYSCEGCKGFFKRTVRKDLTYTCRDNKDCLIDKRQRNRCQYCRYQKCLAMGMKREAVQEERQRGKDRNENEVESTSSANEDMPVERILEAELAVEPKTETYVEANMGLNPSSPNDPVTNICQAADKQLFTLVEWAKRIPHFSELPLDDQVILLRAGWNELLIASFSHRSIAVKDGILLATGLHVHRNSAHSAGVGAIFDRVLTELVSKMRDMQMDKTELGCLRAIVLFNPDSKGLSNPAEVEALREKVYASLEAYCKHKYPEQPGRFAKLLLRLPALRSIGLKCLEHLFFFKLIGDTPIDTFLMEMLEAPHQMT
Method in brief: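 RXRa-UAS-bla HEK293T cells in phenol red-free DMEM with 2% charcoal-stripped FBS; compounds at 11 concentrations in triplicate, 16 h at 37C. LiveBLAzer FRET-B/CCF4-AM substrate 2 h at room temperature; read as 460:530 nm ratio versus DMSO.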

[14] = TOX21_TR_RXR_BLA_Antagonist_Followup_viability: Viability Assessment in the Tox21 Thyroid Hormone Receptor beta Retinoid X Receptor alpha (RXRa) Antagonism Beta-lactamase (BLA) Follow-Up Assay (AID 2283979)
Method in brief: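 Follow-up compounds (11 concentrations, triplicate) were incubated 16 h at 37C/5% CO2 with HEK293T RXRa-bla cells seeded at 2,500/well in charcoal-stripped-serum medium. ATP content by CellTiter-Glo luminescence gave viability; curves fitted in both directions against DMSO.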

THRB (gene 7068) [15] = biological target: THRB (gene 7068) (UniProt P10828); experiment: TOX21_TRB_BLA_Agonist_Followup_ratio: Tox21 Thyroid Hormone Receptor beta Agonism Beta-lactamase (BLA) Follow-Up Assay, Ratio (AID 2283954)
Method in brief: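 Agonist mode: compounds (11-point, triplicate) incubated 18 h with HEK293T cells carrying GAL4-DBD/human TRβ-LBD and UAS-β-lactamase. Blue/green (460/530 nm) FRET ratio read after 2 h CCF4-AM loading; CellTiter-Glo viability run in the same plates.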

[16] = TOX21_TRB_BLA_Agonist_Followup_viability: Viability Assessment in the Tox21 Thyroid Hormone Receptor beta Agonism Beta-lactamase (BLA) Follow-Up Assay (AID 2283956)
Method in brief: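 Viability was read as CellTiter-Glo luminescence in the same wells as the TRb-bla agonist read-out. HEK293T GAL4-TRb LBD cells were treated for 18 h (37C, 5% CO2) at 11 concentrations in triplicate. Fits were bidirectional versus DMSO baseline.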

THRB (gene 7068) [17] = biological target: THRB (gene 7068) (UniProt P10828); experiment: TOX21_TRB_COA_Agonist_Followup_ratio: Tox21 Thyroid Hormone Receptor beta Agonism through Coactivator Recruitment Follow-Up Assay, Ratio (AID 2283963; active = hit-call score of the fitted dose curve at least 0.9, where 1 is the maximum; inactive = score below 0.9)
Method in brief: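 GST-TRb LBD 5.0 nM + 0.10% BSA + cpd; add fluorescein-SRC-2 200 nM / Tb anti-GST Ab 2 nM; TR-FRET ex 340, em 520:495; norm DMSO 0%, T3 100%.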

[18] = biological target: Retinoic acid receptor RXR-alpha (Homo sapiens) (UniProt P19793); experiment: TOX21_TR_RXR_BLA_Agonist_Followup_ratio: Tox21 Thyroid Hormone Receptor beta Retinoid X Receptor alpha (RXRa) Agonism Beta-lactamase (BLA) Follow-Up Assay, Ratio (AID 2283968)
Method in brief: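 Read-out: blue/green (460:530 nm) FRET ratio from cleaved vs uncleaved CCF4 substrate, fitted for gain of signal relative to DMSO. Cells: HEK293T with RXRa-UAS-bla reporter; 16 h compound exposure, 11 concentrations, triplicate.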

[19] = TOX21_TR_RXR_BLA_Agonist_Followup_viability: Viability Assessment in the Tox21 Thyroid Hormone Receptor beta Retinoid X Receptor alpha (RXRa) Agonism Beta-lactamase (BLA) Follow-Up Assay (AID 2283970)
Method in brief: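 CellTiter-Glo ATP quantitation as viability read-out in RXRa-bla HEK293T cells (2,500/well, charcoal-stripped 2% FBS medium), 16h compound incubation at 37C. Loss of signal versus DMSO taken as cytotoxicity, analyzed by bidirectional curve fitting.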

THRB (gene 7068) [20] = biological target: THRB (gene 7068) (UniProt P10828); experiment: TOX21_TRB_BLA_Antagonist_Followup_ratio: Tox21 Thyroid Hormone Receptor beta Antagonism Beta-lactamase (BLA) Follow-Up Assay, Ratio (AID 2283958)
Method in brief: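 Read-out: blue/green (460:530 nm) ratio of cleaved to uncleaved CCF4-AM after 2 h at room temperature, fitted against DMSO baseline. HEK293T UAS-bla cells carrying GAL4-human TRβ LBD were exposed 18 h, 37C/5% CO2.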

CS(=O)(=O)NC(=O)c1cc(Oc2ccc(C(F)(F)F)cc2Cl)ccc1[N+](=O)[O-]
outcome [1]: inactive
outcome [2]: inactive
outcome [3]: inactive
outcome [4]: inactive
outcome [5]: inactive
outcome [6]: inactive
outcome [7]: inactive
outcome [8]: inactive
outcome [9]: inactive
outcome [10]: inactive

COC(=O)Nc1nc2ccccc2[nH]1
outcome [11]: inactive
outcome (THRB (gene 7068) [12]): inactive
outcome [13]: inactive
outcome [14]: inactive

Clc1ccc(Cl)c(Cl)c1
outcome (THRB (gene 7068) [15]): inactive
outcome [16]: inactive
outcome (THRB (gene 7068) [17]): inactive
outcome [18]: inactive
outcome [19]: inactive

Cc1ccc(N)cc1
outcome (THRB (gene 7068) [15]): inactive
outcome [16]: inactive
outcome (THRB (gene 7068) [17]): inactive
outcome [18]: inactive
outcome [19]: inactive

CN(C)c1ccc(C(=O)c2ccc(N(C)C)cc2)cc1
AC50 (THRB (gene 7068) [20]): 2.66 µM (active)
outcome [11]: inactive
outcome (THRB (gene 7068) [12]): inactive
outcome [13]: inactive
outcome [14]: inactive
